# How the values were obtained:
# Assay in all cases: PBM binding z-score (relative to random genomic background probes); higher = stronger binding; sequences stand for … in GC…GCGATTGACAGCGTAGAATGAAGG
# [1] = system: PPARg:RXRa DBDmut IVT, anti-RXR (DBD mutation: RXRa K156A/R161A, NR concentration 270 nM, RXRa partner concentration 90 nM)
# Method in brief: (§1)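 For binding z-scores, the reference was random background probes on custom Agilent 4×180K protein-binding microarrays. These arrays were incubated 1 h with ligand-free nuclear receptor dimers in PBS pH 7.4, 2% milk, 0.02% Triton X-100, 1 mM DTT, 0.2 mg/mL BSA and 0.4 mg/ml salmon testes DNA. Fluorescence was scanned after antibody detection of each partner (one per run) and regression-normalized.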
# [2] = system: PPARg:RXRa IVT, anti-PPARg (NR concentration 270 nM, RXRa partner concentration 90 nM)
# Method in brief: as §1
# [3] = system: PPARg DBDmut:RXRa IVT, anti-PPARg (DBD mutation: PPARg1 K132A/R137A, NR concentration 270 nM, RXRa partner concentration 90 nM)
# Method in brief: as §1
# [4] = system: PPARg DBDmut IVT, anti-PPARg (DBD mutation: PPARg1 K132A/R137A, NR concentration 270 nM)
# Method in brief: as §1
# [5] = system: PPARg homodimer (NR concentration 180 nM)
# Method in brief: as §1
# [6] = system: PXR:RXRa (NR concentration 270 nM, RXRa partner concentration 90 nM)
# Method in brief: as §1
# [7] = system: PXR homodimer (NR concentration 270 nM)
# Method in brief: as §1
# [8] = system: RARa:RXR (NR concentration 270 nM, RXRa partner concentration 90 nM)
# Method in brief: as §1
# [9] = system: RARa homodimer (NR concentration 270 nM)
# Method in brief: as §1
# [10] = system: RARb:RXRa (NR concentration 270 nM, RXRa partner concentration 90 nM)
# Method in brief: as §1
# [11] = system: RARb homodimer (NR concentration 270 nM)
# Method in brief: as §1
# [12] = system: RARg:RXRa (NR concentration 270 nM, RXRa partner concentration 90 nM)
# Method in brief: as §1
# [13] = system: RARg homodimer (NR concentration 270 nM)
# Method in brief: as §1
# [14] = system: RXRa DBDmut IVT, anti-RXR (DBD mutation: RXRa K156A/R161A, NR concentration 90 nM)
# Method in brief: as §1
# [15] = system: RXRa homodimer (NR concentration 180 nM)
# Method in brief: as §1
# [16] = system: THRa:RXRa (NR concentration 90 nM, RXRa partner concentration 90 nM)
# Method in brief: as §1
# [17] = system: THRa homodimer (NR concentration 90 nM)
# Method in brief: as §1
# [18] = system: VDR homodimer (NR concentration 270 nM)
# Method in brief: as §1
Sequence,PBM binding z-score [1],PBM binding z-score [2],PBM binding z-score [3],PBM binding z-score [4],PBM binding z-score [5],PBM binding z-score [6],PBM binding z-score [7],PBM binding z-score [8],PBM binding z-score [9],PBM binding z-score [10],PBM binding z-score [11],PBM binding z-score [12],PBM binding z-score [13],PBM binding z-score [14],PBM binding z-score [15],PBM binding z-score [16],PBM binding z-score [17],PBM binding z-score [18]
CCTTCTAGGTCAATGGTCAGCTAAAGCAGCTCGC,7.32,6.6,0.00752,0.699,2.03,0.931,-0.321,1.73,0.51,3.85,2.97,3.53,4.58,1.88,2.35,2.71,1.37,0.249
GCGACTGGGGCATCAGCAGCTTACCATAACTTAA,4.14,2.77,-0.78,-0.628,-0.268,-0.462,-0.432,-0.454,-0.449,0.116,-0.217,-0.328,-0.193,0.178,-0.47,-0.225,-0.422,-0.429
GCTGCTAGGTCAACTGATGGACAGCTAAAGCTCG,4.96,4.05,-0.737,-0.4,0.547,1.05,-0.677,1.9,-0.785,4.12,3.12,4.45,5.36,1.28,2.94,2.72,0.89,-0.122
CCGATTAGTTGACCATAAGGGCAACCGAAGCTCG,0.626,0.151,0.0233,-0.144,0.907,0.523,0.00458,0.703,0.65,1.46,2.01,0.824,0.774,0.777,0.56,1.7,0.965,0.334
GCTAGCAGGCCATTTAGGTCACTCAATGACGGGC,1.71,2.41,-0.196,-1.01,-0.0591,0.564,0.12,0.658,-0.306,1.8,2.27,1.47,1.75,0.101,1,2.79,1.71,0.244
ATCGAAAGGTCGACGAGGTGGGTATACACCGTTT,0.15,1.75,0.733,1.26,1.34,2.6,0.341,2.98,-0.0132,3.68,2.71,4.03,3.85,0.746,4.17,2.51,-0.214,0.638
ACTATTAGTTGAGACGAGGGCAACGGATAGGTTG,-0.0332,0.424,0.418,0.955,0.155,1.32,0.265,1.26,0.262,0.843,0.993,0.638,0.908,0.374,0.585,2.53,0.137,0.875
CCTACTGGGCCACGAACGGTCATTGATTCAGTGA,5.64,4.88,-0.4,-0.69,0.254,-0.201,-0.435,0.0689,-0.329,1.42,1.91,0.72,1,-0.535,-0.0982,0.584,-0.505,-0.169
GCTCGTAGATCAAGGTTAAGAAAGACTAAGCTAA,-0.49,-0.249,-1.42,-0.839,-1.01,0.125,-0.272,0.412,-0.428,0.601,-0.0448,0.0431,-0.0396,-0.285,0.709,0.978,-0.631,-0.34
TTACCAAGGTGGAAGGTCGTTGATGCACGCCTTG,-0.302,1.09,-0.236,-1.11,0.535,0.751,-0.0879,1.26,-0.0243,0.885,0.907,0.595,0.158,-0.443,1.43,0.674,-0.0203,0.895
CAAACTAGGTCACCAGAAGGTCAAAGTCCGCATG,8.93,9,4.64,2.7,9.04,5.96,2.47,7.6,3.53,5.18,5.5,8.08,7.22,2.32,6.38,4.35,2.59,3.71
TCCTGTAGATCAATAGAGGTTAAGAAAGTGCGCT,1.98,0.459,0.335,0.281,0.185,2.91,0.378,1.59,0.54,0.925,1.25,0.701,0.381,1.41,1.19,2.29,-0.00152,0.39
GATACAGGGTCAAGGCCAGGGTACGCGTATTGAT,1.85,4.19,0.695,0.43,3.1,4.32,0.122,5.19,0.648,4.5,3.96,5.8,4.85,2.61,5.97,3.95,1.51,2.65
AGTCAAAGTTCAGGACTAGGTAACGTAAAGCACG,0.593,3.09,0.657,0.484,1.73,2.41,1.04,2.4,1.11,4.13,2.93,4.32,4.99,2.87,2.92,2.51,0.371,1.94
